Assay outcomes from PubChem BioAssay.
In the library only some 12% were active in any assay of this set; here they are far more common.
BAZ2B block – inhibitors of human BAZ2B bromodomain; Q9UIF8; AlphaScreen BAZ2B-H3K14Ac peptide displacement; Potency, µM (series often up to 114 µM), for the others: at the top dose activity change, negative = inhibition, hits mostly inhibitors; 360,000 tested, 4.4% active; AID 504333; also: potency is read from the fitted curve at half-maximal effect; % is scaled to controls: 0 for no effect and ±100 for the full control effect; nearly all actives have a fitted effect of over 60% in size
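Complex of BAZ2B and biotin-H3K14Ac (50 nM apiece) forms over 30 min at RT, then faces library compounds up to 110 uM for another 30 min; AlphaScreen beads added, 20 min dark incubation, luminescence read.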
JMJD2A Tudor inh – JMJD2A Tudor domain (human) inhibition; O75164; AlphaScreen JMJD2A-Tudor / H3K4me3 peptide binding; Potency, µM (titrated, usually from 114 µM), for inactives: top-dose activity change, negative = inhibition, actives largely listed as inhibitors; 390,000 tested, 4.4% active; also: potency is read from the fitted curve at half-maximal effect; % is scaled to controls: 0 for no effect and ±100 for the full control effect; nearly all actives have a fitted effect of over 50% in size
G9a block – G9a (human) methyltransferase inhibition; G9a H3K9 monomethylation, AlphaScreen, 2 h; Potency, µM (doses to about 102 µM), for inactives: at the highest dose activity, negative = inhibition, most hits filed as inhibitors; 350,000 tested, 8.8% active; AID 504332; also: potency is read from the fitted curve at half-maximal effect; % is scaled to controls: 0 for no effect and ±100 for the full control effect; nearly all actives have a fitted effect of over 75% in size
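Chemiluminescent proximity detection of H3K9 monomethylation, read after 10 min bead incubation in the dark. Reaction: 20 nM G9a, 500 nM biotin-H3K9 peptide, 20 uM SAM cofactor, 2 h, room temperature, following 15 min enzyme-compound preincubation.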
PLK1 PBD block – blocks phosphopeptide binding to human PLK1 polo-box domain; P53350; Plk1 PBD binding of FITC phosphopeptide, fluorescence polarization; Potency, µM, without a hit: max response, negative = inhibition, actives largely listed as inhibitors; 360,000 tested, 2.8% active; also: potency is read from the fitted curve at half-maximal effect; series mostly up to about 57 µM; % is scaled to controls: 0 for no effect and ±100 for the full control effect; nearly all actives have a fitted effect of over 65% in size
Target sequence (P53350 whole entry, looked up, the tested form may be a part): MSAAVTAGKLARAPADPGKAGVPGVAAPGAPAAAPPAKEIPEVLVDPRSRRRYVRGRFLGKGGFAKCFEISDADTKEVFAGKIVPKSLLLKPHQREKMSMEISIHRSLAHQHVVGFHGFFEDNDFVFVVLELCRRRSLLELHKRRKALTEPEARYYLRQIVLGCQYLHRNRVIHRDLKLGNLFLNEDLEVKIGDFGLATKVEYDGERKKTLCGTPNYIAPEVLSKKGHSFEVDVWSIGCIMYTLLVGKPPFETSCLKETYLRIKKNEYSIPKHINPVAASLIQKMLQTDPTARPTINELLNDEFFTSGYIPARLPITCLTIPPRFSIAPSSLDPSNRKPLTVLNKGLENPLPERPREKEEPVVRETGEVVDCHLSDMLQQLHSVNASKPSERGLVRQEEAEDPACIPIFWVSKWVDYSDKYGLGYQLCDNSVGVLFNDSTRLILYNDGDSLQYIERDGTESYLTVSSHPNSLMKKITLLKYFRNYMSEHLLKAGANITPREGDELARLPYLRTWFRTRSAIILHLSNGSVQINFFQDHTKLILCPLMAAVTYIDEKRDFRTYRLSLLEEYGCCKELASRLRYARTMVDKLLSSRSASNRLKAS
PI5P4K alpha inh – inhibitors of human PI5P4K alpha; PI5P4Kalpha enzyme, ADP-Glo luminescence, 60 min; hits give low values; 330,000 tested, 1.2% active; P48426; max response, %; active = max response of -50% or lower; inconclusive = between -30% and -50%; inactive = -30% or higher; also: value at the top dose of about 77 µM; % is scaled to controls: 0 for no effect and ±100 for the full control effect
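ADP-Glo luminescence end-point read after a 60 min room-temperature kinase reaction of PI5P4Kalpha plus substrate, initiated with ATP at 5 microM final. Buffer: 0.038 M HEPES pH 7.4, EGTA, 0.1% CHAPS, 5% DMSO.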
HP1b binding inh – HP1-beta chromodomain-methylated histone interaction inhibition; AID 540317; P83916; Potency, µM (highest dose often 114 µM), without a hit: at the highest dose activity change, negative = inhibition, hits mostly inhibitors; 390,000 tested, 0.56% active; AlphaScreen HP1-beta / biotin-H3K9me3 peptide binding; also: potency is read from the fitted curve at half-maximal effect; nearly all actives have a fitted effect of over 70% in size
Target sequence (P83916 whole entry, looked up): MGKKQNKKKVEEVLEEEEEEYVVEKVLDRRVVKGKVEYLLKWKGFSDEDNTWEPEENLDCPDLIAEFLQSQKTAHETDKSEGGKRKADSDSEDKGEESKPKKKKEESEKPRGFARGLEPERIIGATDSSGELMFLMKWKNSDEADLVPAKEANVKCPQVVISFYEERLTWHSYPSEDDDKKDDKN
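HP1-beta protein (50 nM final) preincubated 30 min at room temperature with biotinylated H3(1-18)K9me3 peptide (50 nM) in PBS pH 7.4, 0.01% Tween-20, then compound added for 30 min. AlphaScreen streptavidin donor/nickel chelate acceptor beads (10 ug/mL final), 30 min dark, luminescence read.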
Starred values were filed as active, the others as inactive; ? = inconclusive; · = no result given; [ ] = dose if it differs, or a comment. Unless noted, calls follow the shape of the dose curve; as a rule, active = well fitted curve in the direction sought with a large enough effect; inconclusive = small, poorly fitted or top-dose-only effect, or another doubt; inactive = no such curve, though single readings can be large; an effect the other way counts as inactive or inconclusive.

SMILES	BAZ2B block	JMJD2A Tudor inh	G9a block	PLK1 PBD block	PI5P4K alpha inh	HP1b binding inh
Nc1ccc2c3c(cccc13)C(=O)N(c1ccccc1)C2=O	3.5%	0.3%	-24.5%	1.34µM*	0.5	66.4%
COC(=O)c1[nH]c2ccc(F)cc2c1NC(=O)CCN1CCN(Cc2ccc3c(c2)OCO3)CC1	9.6%	-18.6%	-20.5%	0.2%	16.2	32.6%
COc1cccc(C2/C(=C(/O)c3ccccc3)C(=O)C(=O)N2CCCC(=O)O)c1 (configuration not stated)	?	50.1µM*	?	-13.8%	0.1	5.4%
O=C(NNc1ccccc1)C(=O)NNS(=O)(=O)c1ccc(CCCl)cc1	?	-18.9%	44.7µM*	-2.1%	-0.3	50.5%
CCCn1c(SC/C(O)=C(\C#N)c2nc3ccccc3[nH]2)n[nH]c1=O	-13.4%	-12.5%	16.3%	-3.8%	-11.4	26.6%
O=C(O)CSCC(=O)N1N=C2/C(=C/c3ccccc3)CCCC2C1c1ccccc1 (configuration not stated)	-13.1%	-23.9%	50.1µM*	?	3.1	4.2%
O=C(O)c1cccc2c1C(=O)c1cccc3snc-2c13	-18.9%	-23.1%	56.2µM*	-8.9%	-14.5	7.4%
O=C(O)CCc1nn2c3ccccc3n(Cc3ccccc3F)c2nc1=O	-10.5%	?	-2.9%	26.7µM*	2.7	?
CCCCCC(=O)Nc1cccc(C2=NOC3(C2)C[C@@H](C(N)=O)N(C(=O)c2cc([N+](=O)[O-])cc([N+](=O)[O-])c2)C3)c1 (some centres not stated)	-31.3%	?	?	-5.5%	5.4	-4.1%
Cc1[nH]c2ccccc2c1C(c1ccccn1)N1CCC(C)CC1 (configuration not stated)	-10.4%	-3.3%	?	?	4.7	34.1%
COc1cccc(N2CCN(Cc3cccnc3)CC2)c1	39.8µM*	3.16µM*	14.1µM*	21.2%	·	56.2µM*
Cc1cc(O)c(Oc2cc(C)cc(O)c2O)c(O)c1	?	39.8µM*	0.891µM*	?	?	?
Cc1ccc(N2CC(C(=O)NCc3nnnn3-c3ccc(C)c(C)c3)CC2=O)cc1C (configuration not stated)	4.2%	-9.7%	4.2%[59 µM]	·	·	21.6%[57 µM]
COc1ccc(OCc2nnc(SCC(=O)N3CCCc4ccccc43)n2-c2ccc(C)cc2)cc1	-33.0%	-29.7%	?	-3.7%	5.2	6.1%
CCC(CO)(CO)N(CC(=O)Nc1ccc(OC)cc1)CC(=O)Nc1ccc(OC)cc1	-1.9%	-11.4%	?	7.0%	-7.0	35.8%
COc1ccc(CCNC2CCN(C)CC2)cc1OC	-4.6%	3.8%	?	-4.9%	1.3	57.6%
COc1ccc(C)cc1NC(=O)C(CCSC)NS(=O)(=O)c1ccc2c(c1)oc(=O)n2C (configuration not stated)	2.3%	-19.6%	7.9%[59 µM]	·	·	9.6%
O=[N+]([O-])c1cc(Br)c2c(c1)CCN2	·	·	·	3.0%	-6.7	·
Cc1cccc(NC(=O)C2CCN(c3ncnc4c3nc3n4CCCCC3)CC2)n1	-8.7%	?	1.7%[59 µM]	26.7µM*	-0.2	15.0%
COc1ccc(S(=O)(=O)N2CCOCC2)cc1NC(=O)CN1C(=O)NC(C)(C2CC2)C1=O (configuration not stated)	-2.6%	-5.7%	-13.6%[12.7 µM]	-5.1%	-5.6	36.3%
COc1ccc(OC)c(CCNC(=O)Cn2nc(C)c3c(C)n(-c4ccccc4)nc3c2=O)c1	-8.3%[57.1 µM]	-8.3%	26.6%	-18.0%	5.8	21.6%
Cc1ccc2cccc(OC(=O)/C=C\c3ccccc3)c2n1	-11.1%	20µM*	9.8%	-4.2%	0.2	20.6%
CC(C)(C)C(=O)Nc1cc(-c2cccc(Br)c2)nn1-c1ccccc1	17.3%	10.7%	6.2%[59 µM]	·	·	36.9%[57 µM]
CCN(CC)CCCNC(=O)c1nn(-c2ccc(OC)c(Cl)c2)c(=O)c2c1c1ccccc1n2C	·	-25.0%	4.1%[59 µM]	·	·	12.8%
CN1CCN(c2ccc(NC(=O)c3cc([N+](=O)[O-])ccc3N3CCOCC3)cc2)CC1	?	-10.2%	·	-0.2%	-0.2	-6.0%
SMILES	BAZ2B block	JMJD2A Tudor inh	G9a block	PLK1 PBD block	PI5P4K alpha inh	HP1b binding inh
COC(=O)[C@@]1(Cc2ccc(F)cc2)[C@H]2c3cc(C(=O)N(C)C)n(Cc4ccc(OC)c(OC)c4)c3C[C@H]2CN1C(=O)c1ccccc1	?	?	50.1µM*	-22.9%	8.6	-14.4%
Cc1ccc2nc(SCC(=O)Nc3c(F)cccc3F)[nH]c2c1	-4.0%	-13.8%	-42.4%	5.1%	-0.9	35.8%
O=C(CCc1nnc2n(Cc3ccccc3Cl)c(=O)c3ccccc3n12)Nc1ccc(F)cc1	-1.4%	-20.0%	1.5%[59 µM]	·	·	22.1%
CCN(CC(=O)Nc1c(F)cccc1F)C(=O)/C=C/c1ccc2ccccc2n1	8.91µM*	3.55µM*	7.08µM*	13.4µM*	-99.7*	-89.4%
CC1CN(C2=NC(=O)/C(=C3/C(=O)N(Cc4ccc(F)cc4)c4ccccc43)S2)CC(C)O1 (configuration not stated)	?	-32.9%	·	?	-3.4	?
Cc1ccc(N2CC(C(=O)NC3CC3)CC2=O)cc1Cl (configuration not stated)	-1.5%	0.0%	-6.8%	-7.0%	-0.1	4.0%
Cc1cccc(OCC(=O)Nc2ccccc2C(=O)OCc2cc(=O)n3nc(C)sc3n2)c1	-3.4%	-18.2%	-3.2%[59 µM]	·	·	-0.4%
CCc1cccc(Nc2cc(C)nc3ncnn23)c1	-3.2%	?	2.4%	23.8µM*	-7.3	9.5%
N#Cc1cnc(Sc2ccccc2)nc1	2.5%	?	37.6%	29.9µM*	-10.2	-27.6%
COc1ccc(OC)c(/C=N/c2oc(-c3ccco3)c(-c3ccco3)c2C#N)c1	18.6%	50.1µM*	31.6µM*	-11.7%	-78.8*	?
CC1(C)Cc2c(cnn2-c2ccc(F)cc2)C(NC(=O)CCN2CCCC2=O)C1 (configuration not stated)	1.5%	?	6.1%	3.36µM*	?	20.6%
CC(OC(=O)c1cc(O)c2ccccc2c1O)C(=O)Nc1ccc(C(N)=O)cc1 (configuration not stated)	?	?	7.08µM*	6.7µM*	-25.0	?
CC(C)(C)c1ccc(OCC(=O)NCC(c2cccs2)N2CCOCC2)cc1 (configuration not stated)	3.5%	-18.7%	4.3%	4.0%	7.1	2.6%
CC1C(=O)N(Cc2cn(CCC3OCCCO3)nn2)CCS(=O)(=O)N1Cc1ccc(-c2ccc(Cl)cc2)cc1 (configuration not stated)	·	·	·	-10.2%	5.4	·
CCS(=O)(=O)c1nn2c(N)c(/C=C3/C=CC(=O)C(OC)=C3)c(=O)nc2s1	-7.0%	-19.9%	?	63.0%	-84.3*	12.4%
CCn1cc(C(=O)O)c(=O)c2cnc(N3CCN(C(=S)Nc4ccccc4Cl)CC3)nc21	-4.4%	-2.4%	56.2µM*	-15.6%	-1.9	6.0%
COc1ccc(-n2c(=O)c3ccc(C(=O)NCc4ccc(C)cc4)cc3n(CC(=O)Nc3ccc(C)cc3)c2=O)cc1	·	-12.3%	-30.1%[59 µM]	·	·	39.7%
CN(Cc1cccs1)CC(O)COCc1ccco1 (configuration not stated)	-14.9%	-9.0%	44.7µM*	0.5%	1.9	9.2%
CN=c1scc(C)n1/N=C/c1ccc(O)c(O)c1O	25.1µM*	50.1µM*	?	6.7µM*	?	?
